The values that follow come from PubChem BioAssay AID2099 (Broad Institute, 2009).

Out of some 330,000 compounds screened, about 230 (0.07%) were called active. Only a selection was taken, and actives are over-represented in it overall. Values without a mark were called inactive.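 How the source made its calls: active means more than half of a compound's replicate wells show inhibition beyond 50%, single wells judged on their own value; inconclusive means some, but no more than half, of replicates pass 50% inhibition; inactive means no replicate passes 50% inhibition.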

Chain of Lysine-specific demethylase 4C (Homo sapiens) (Q9H3R0 1-420 limits assumed): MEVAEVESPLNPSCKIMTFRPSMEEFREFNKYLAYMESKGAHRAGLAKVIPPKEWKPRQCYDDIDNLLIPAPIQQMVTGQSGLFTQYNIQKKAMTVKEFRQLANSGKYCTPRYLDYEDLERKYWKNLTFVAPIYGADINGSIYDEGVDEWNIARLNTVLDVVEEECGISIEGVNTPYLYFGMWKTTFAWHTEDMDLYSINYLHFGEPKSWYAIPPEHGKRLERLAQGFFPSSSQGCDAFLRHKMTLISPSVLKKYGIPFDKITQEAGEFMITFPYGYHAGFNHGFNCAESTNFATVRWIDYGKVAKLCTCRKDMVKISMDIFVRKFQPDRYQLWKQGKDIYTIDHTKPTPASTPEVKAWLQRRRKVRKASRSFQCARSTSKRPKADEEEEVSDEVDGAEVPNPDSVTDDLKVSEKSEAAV

This experiment concerns the target Lysine-specific demethylase 4C (Homo sapiens) (UniProt Q9H3R0). The experiment can be described thus: inhibitors of GASC-1 histone demethylase, primary screen, biochemical, fluorescence, DELFIA europium (AID 2099).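 Further: signal counts dimethyl H3K9 product captured on neutravidin plate; 0% = median of DMSO wells and 100% = 0.3 times that DMSO median.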 Particulars: GST-JMJD2C(1-420) H3K9me3 demethylation, at 2.35 µM, active compounds read high.
Consider `COc1ccc(CN2CCN(c3ccccc3F)CC2)c(OC)c1`, for which the inhibition is 2.07%.

With `Cc1ccc2c(c1)=C/C(=C\c1c(O)[nH]c(=O)[nH]c1=O)C(=O)N=2`, the inhibition is 68.2% (active).

For `O=C1N=c2ccccc2=C/C1=C\c1c(O)[nH]c(=S)[nH]c1=O`, the inhibition was 0.999%.

Turning to `O=c1[nH]c(O)c(C=Nc2cc(F)cc(F)c2)c(=O)[nH]1`, the inhibition is 8.75%.

On to `NCC(O)c1ccc(O)cc1` (stereo not given), for which the inhibition was 4.95%.
